Sampled rows, rich in hits. Any-hit rate of the full collection: about 0.13%.
GLA spleen mod: qHTS Assay for Inhibitors and Activators of Human alpha-Galactosidase From Spleen Homogenate; Potency, µM (highest dose often 80 µM), actives largely listed as inhibitors; AID 2107, 2009; Alpha-galactosidase A (Homo sapiens), P06280; human spleen homogenate, 4MU-alpha-Gal fluorescence, 40 min; 240,000 compounds, 0.008% hits
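Human spleen homogenate (1 ug) as enzyme source, 4-methylumbelliferyl-alpha-D-galactopyranoside 1 mM final, citrate/phosphate pH 5.0 with 0.01% Tween-20. Compounds 40 min at 37C, NaOH/glycine stop; fluorescence Ex 365/Em 440, Hill-fit AC50.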
GLA inh pH 4.5: qHTS Assay for Inhibitors of Human alpha-Galactosidase at pH 4.5; purified enzyme, 4-MU-alpha-Gal fluorescence, pH 4.5; AID 1467, 2008; Alpha-galactosidase A (Homo sapiens), P06280; 230,000 tested, under 10 active; activity change, negative = inhibition, % at 105 µM
Target sequence (P06280 whole entry, looked up): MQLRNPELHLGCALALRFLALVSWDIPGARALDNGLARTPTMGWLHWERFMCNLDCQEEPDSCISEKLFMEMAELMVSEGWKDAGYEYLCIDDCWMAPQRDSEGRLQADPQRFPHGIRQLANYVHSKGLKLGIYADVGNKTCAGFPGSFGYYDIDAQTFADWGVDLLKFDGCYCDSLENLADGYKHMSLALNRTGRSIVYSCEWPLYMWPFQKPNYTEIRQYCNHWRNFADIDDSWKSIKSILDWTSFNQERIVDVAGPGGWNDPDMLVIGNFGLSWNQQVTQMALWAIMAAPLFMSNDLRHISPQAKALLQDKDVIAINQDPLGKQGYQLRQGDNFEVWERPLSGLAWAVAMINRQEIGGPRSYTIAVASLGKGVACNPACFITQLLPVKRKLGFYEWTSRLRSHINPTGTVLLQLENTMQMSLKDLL
Integrin act MD: qHTS for Activators of Integrin-Mediated Alleviation for Muscular Dystrophy | Potency, µM (series often up to 38.3 µM), hits mostly activators | alpha7betagal myoblasts, beta-gal FDG fluorescence, 48 h | 350,000 compounds, 0.064% hits; further: nearly all actives have a fitted effect of over 60% in size
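alpha7betagal+/- myoblasts (passage 13, 250/well) treated 48 h at 37C with compounds at 1:260 dilution of DMSO stock. Lysed, then beta-galactosidase activity read as FDG fluorescence (ex 480/em 540) after 30 min, with pre-read for autofluorescence.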
IL2 activator: qHTS of IL-2 Activators; activation, % (series mostly up to about 46 µM); IL-2 activation reporter assay, cell-based qHTS; stimulated with anti-CD3/CD4/CD28 beads; in transgenic mouse T cells; 360,000 compounds, 0.065% hits; AID 652025, 2013; in the data active means activation above about 50%; inconclusive means mostly about 30% to 49%
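Readout: EGFP and DsRed signals by fluorescent plate cytometry. Unstimulated transgenic mouse T cells received compound 60 min before antibody-bead stimulation, then incubated 18 h at 37 degrees C.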
A number is an active result; - = inactive; ? = inconclusive; . = no result shown. Unless noted, the call rests on the fitted dose curve; in most records, active means well fitted curve in the direction sought with a large enough effect; inconclusive means small, poorly fitted or top-dose-only effect, or another doubt; inactive means no such curve, though single readings can be large; an effect the other way counts as inactive or inconclusive.

SMILES	GLA spleen mod	GLA inh pH 4.5	Integrin act MD	IL2 activator
Cc1ccc(S(=O)(=O)N2CCC(C)CC2)cc1	.	.	-	-
COc1ccc(CCNC(=O)c2cc(-c3cc(C)ccc3O)n[nH]2)cc1OC	-	-	10µM	-
Cc1ccc(C(=O)NNC(=O)c2ccc(S(=O)(=O)N3CCCCC3)cc2)cc1	.	.	?	-
O=C(COC(=O)c1cc2ccccc2oc1=O)Nc1ccc(F)cc1F	-	-	4.5µM	-
Cc1ccc(C(=O)NCC(=O)N2CCC3(CC2)NCCc2[nH]cnc23)cc1C	.	.	-	-
CCN(c1ccc(NC(=O)COC(=O)c2cc3ccccc3oc2=O)cc1)C(C)C	-	-	-	-
O=C(COc1nc2ccccc2nc1N1CCOCC1)N1CCc2ccccc21	-	-	-	94
COC(=O)Cn1cc(/C=C/c2cc[n+](C)cc2)c2ccccc21	.	.	-	-
COc1ccc(Cn2c(C)nnc2-c2cnn(C)c2N)cc1	28µM	-	?	-
Nc1ccccc1S(=O)(=O)Nc1cccc2cccnc12	-	.	.	.
CC(=O)N1c2ccc(S(=O)(=O)N(C)CC(=O)NCc3ccccc3)cc2CC1C (centres undefined)	.	.	-	-
Clc1ccc(/C=N/Nc2nc(Cl)nc3ccccc23)cc1	-	-	-	-
COc1cccc(C(=O)NCC(=O)N2CCC3(CC2)NCCc2[nH]cnc23)c1	.	.	11µM	-
C(=N\NC1=Nc2cccc3cccc1c23)/c1ccccc1	-	-	-	268
C[C@]12CC[C@@H](O)C[C@@H]1CC[C@@H]1[C@@H]2CC[C@]2(C)C=CC[C@@H]12	-	.	.	.
COc1ccc2c(n1)Sc1nc3ccccc3nc1N2	-	-	-	260
CCCCNc1nnc(SCC(=O)c2c(N)n(CCC)c(=O)[nH]c2=O)s1	.	.	4µM	-
CN(C)/C=C/C(=O)c1ccc2noc(-c3ccc(F)cc3)c2c1	.	.	-	-
CC(C)(CC(=O)O)CC(=O)N1CCCN(c2nccc(C(F)(F)F)n2)CC1	.	.	4µM	-
CNC(=O)/C(=C\c1cccc(Oc2ccccc2)c1)NC(=O)c1ccccc1	-	-	11µM	-
COC(=O)Cn1c(C)c(/C=C/c2cc[n+](C)cc2)c2ccccc21	.	.	-	222
COc1ccc(C(=O)Nc2sc3c(c2C(N)=O)CCCC3)cc1OC	-	.	.	.
O=S(=O)(Oc1ccc(Cl)cc1)c1ccccc1	-	.	.	.
CC(C)CC1NC(=O)N(CC(=O)N2c3ccccc3NC(=O)C2(C)C)C1=O (centres undefined)	-	-	5.6µM	-
CCCCCCNC(=O)C(C#N)c1nc2ccccc2nc1N1CCCC1 (centres undefined)	-	-	-	?
SMILES	GLA spleen mod	GLA inh pH 4.5	Integrin act MD	IL2 activator
Cc1ccc(-c2onc3ccc(C(=O)/C=C/N(C)C)cc23)cc1	.	.	3.5µM	-
N=c1c(C(=O)NCc2ccc(F)cc2)cc2c(=O)n3ccccc3nc2n1Cc1cccnc1	-	-	-	178
COC(=O)c1[nH]c2cc(OC)c(OC)cc2c1/C=N/Nc1ccccc1	.	.	?	532
COc1ccc2c(OC)cc(=O)n(C)c2c1	-	-	-	-
C=C(C)C(=O)OCCOCC	-	.	.	.
CCS(=O)(=O)N1CCN(c2ccc([N+](=O)[O-])c(NCC3CCCO3)c2)CC1 (centres undefined)	-	-	10µM	-
Cc1nn(C)c(C)c1N1C(=O)c2cccc3c(N)ccc(c23)C1=O	-	-	-	-
CCCCn1c(CN2CCN(c3cccc(Cl)c3)CC2)nc2c1c(=O)n(C)c(=O)n2C	35µM	-	-	-
CC1=C(C(=O)O)N2C(=O)C(NC(=O)C(N)c3ccccc3)C2SC1 (centres undefined)	-	-	.	.
CCc1c(C2(O)CCCCC2)[nH]c2ncccc12	.	.	10µM	-
N#CC(C(=O)NCc1ccccc1)c1nc2ccccc2nc1N1CCCC1 (centres undefined)	-	-	-	153
COc1ccc(/C=N/Nc2nnc(-c3ncc[nH]3)c3ccccc23)cc1	-	-	-	-
COC(=O)N1C(C)=Cc2ccccc2C1C/C(C)=C/C(C)=O (centres undefined)	-	-	.	.
Cc1cc(-c2ccccc2)c2c3c(c(-c4ccccc4)n2n1)c(=O)n(C)c(=O)n3C	-	-	-	70
O=C(COc1nnnc2ccccc12)N1CCCc2ccccc21	-	-	-	-
Cc1c(C2(O)CCCCC2)[nH]c2ncccc12	.	.	-	-
N.N.N.N.N.N.N.N.N.N.N.N.N.N.O.O.[Cl-].[Cl-].[Cl-].[Cl-].[Cl-].[Cl-].[Ru].[Ru].[Ru]	-	-	.	.
Cc1o[nH]c(=O)c1CCC(N)C(=O)O (centres undefined)	-	.	.	.
Cc1nccc(-c2ccc(-n3cnc4ccccc43)cc2)n1	-	-	-	-
N#CCCCS(=O)(=O)c1nnnn1-c1ccc(Br)cc1	-	-	.	.
Cc1ccc(N=Nc2c(O)[nH]c3ccc(F)cc23)cc1	-	-	-	269
COc1ccc2c(c1)c(/C=C/c1cc[n+](C)cc1)cn2C	.	.	-	238
FC(F)(F)c1ccccc1-c1nccc(-n2ccnc2)n1	-	.	.	.
NOCc1ccccc1	-	.	.	.
O=C1NC(=O)c2c1c(-c1ccccc1)cc1[nH]c3ccc(O)cc3c21	-	.	.	.
SMILES	GLA spleen mod	GLA inh pH 4.5	Integrin act MD	IL2 activator
Cc1ccc2[nH]cc(/C=C/c3cc[n+](C)cc3)c2c1	.	.	-	71
O=C(COC(=O)C1(c2ccc(F)cc2)CCCC1)NCc1ccc2c(c1)OCO2	-	-	-	-
O=C(Nc1ccc(S(=O)(=O)Nc2nccs2)cc1)c1ccc(F)cc1	.	.	-	-
COc1ccc2c(c1)C(=O)[C@@H](OC(=O)Nc1cc(OC)c(OC)c(OC)c1)[C@H](c1ccc(OC)c(Br)c1)O2	-	-	.	.
COc1ccc2c(c1)O[C@@H](c1cccc(C(F)(F)F)c1)[C@H](OC(=O)NC1CCCC1)C2=O	-	-	.	.
Clc1ccc(/C=N/NC2=Nc3cccc4cccc2c34)cc1	-	-	-	70
